# Assay results: PubChem BioAssay AID1159580 (chemical genetic matrix, 2015)
# In all, about 5,500 compounds went through this assay and about 2,000 (36%) were called active. Another 18% or so got no clear call; they are omitted. The list shows a part of the results. Values without a mark were called inactive. Rule as the data show it: active = normalized growth mostly below about 0.91 (no sharp cut-off); inconclusive = no clear call, values can overlap the other calls; inactive = mostly above about 0.92.
# Assay: chemical genetic growth profiling, strain panel (AID 1159580);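 also: tested at 20 µM; growth read once vehicle control cultures reached saturation at 30 °C; 1 = growth at the plate median or of vehicle wells; lower values mean less growth of the strain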
# Settings: S. cerevisiae deletion strains, growth OD
smiles,measurement,setting,value
COC1C(O)C(O[C@H]2CC[C@]3(C=O)C4C(CC[C@]3(O)C2)[C@@]2(O)CC[C@H](C3=CC(=O)OC3)[C@@]2(C)C[C@H]4OC(C)=O)OC(C)C1OC(C)=O (some centres undefined),normalized growth,"locus YAL021C, strain ccr4, hits give low values",0.977
same,normalized growth,"locus YAL026C, strain drs2, hits give low values",1.02
same,normalized growth,"locus YAL030W, strain snc1, hits give low values",0.977
same,normalized growth,"locus YBL061C, strain skt5, hits give low values",1.02
same,normalized growth,"locus YBR009C, strain hhf1, hits give low values",0.973
same,normalized growth,"locus YBR021W, strain FUR4, hits give low values",1.02
same,normalized growth,"locus YBR023C, strain chs3, hits give low values",1.01
same,normalized growth,"locus YBR171W, strain sec66, hits give low values",1.04
same,normalized growth,"locus YBR229C, strain ROT2, hits give low values",1.02
same,normalized growth,"locus YBR231C, strain swc5, hits give low values",1
same,normalized growth,"locus YBR279W, strain paf1, hits give low values",1.01
same,normalized growth,"locus YCL011C, strain gbp2, hits give low values",1
same,normalized growth,"locus YCL016C, strain dcc1, hits give low values",1
same,normalized growth,"locus YCL029C, strain bik1, hits give low values",1.05
same,normalized growth,"locus YCL069W, strain vba3, hits give low values",1.01
same,normalized growth,"locus YCR088W, strain abp1, hits give low values",1.02
same,normalized growth,"locus YDL005C, strain med2, hits give low values",1.01
same,normalized growth,"locus YDL035C, strain GPR1, hits give low values",1.03
same,normalized growth,"locus YDL040C, strain nat1, hits give low values",1.03
same,normalized growth,"locus YDL074C, strain BRE1, hits give low values",1.04
same,normalized growth,"locus YDL101C, strain DUN1, hits give low values",1.02
same,normalized growth,"locus YDL134C, strain PPH21, hits give low values",1.03
same,normalized growth,"locus YDL185W, strain tfp1, hits give low values",1.01
same,normalized growth,"locus YDL192W, strain arf1, hits give low values",1.03
same,normalized growth,"locus YDR001C, strain nth1, hits give low values",1.02
same,normalized growth,"locus YDR069C, strain doa4, hits give low values",0.951
same,normalized growth,"locus YDR101C, strain arx1, hits give low values",1.04
same,normalized growth,"locus YDR137W, strain rgp1, hits give low values",1.04
same,normalized growth,"locus YDR159W, strain sac3, hits give low values",0.966
same,normalized growth,"locus YDR162C, strain NBP2, hits give low values",1.06
same,normalized growth,"locus YDR195W, strain ref2",1.01
same,normalized growth,"locus YDR297W, strain sur2, hits give low values",0.956
same,normalized growth,"locus YDR318W, strain mcm21, hits give low values",1.03
same,normalized growth,"locus YDR334W, strain swr1, hits give low values",1.02
same,normalized growth,"locus YDR335W, strain msn5, hits give low values",0.982
same,normalized growth,"locus YDR388W, hits give low values",1.07
same,normalized growth,"locus YDR392W, strain spt3, hits give low values",1.04
same,normalized growth,"locus YDR502C, strain sam2, hits give low values",1.03
same,normalized growth,"locus YEL003W, strain gim4, hits give low values",1.02
same,normalized growth,"locus YEL037C, strain rad23, hits give low values",1.01
same,normalized growth,"locus YEL061C, strain CIN8 (second series), hits give low values",1.02
same,normalized growth,"locus YER015W, strain faa2, hits give low values",1
same,normalized growth,"locus YER016W, strain bim1, hits give low values",1.01
same,normalized growth,"locus YER110C, hits give low values",1.09
same,normalized growth,"locus YER111C, strain swi4, hits give low values",1.02
same,normalized growth,"locus YER155C, strain BEM2 (second series), hits give low values",1.04
same,normalized growth,"locus YER155C, strain BEM2, hits give low values",1.03
same,normalized growth,"locus YER167W, strain BCK2, hits give low values",1.03
same,normalized growth,"locus YFR010W, strain ubp6, hits give low values",1.04
same,normalized growth,"locus YGL078C, strain dbp3, hits give low values",1.03
same,normalized growth,"locus YGL167C, strain pmr1, hits give low values",1.02
same,normalized growth,"locus YGL173C, strain kem1, hits give low values",1.03
same,normalized growth,"locus YGL227W, strain vid30, hits give low values",1.02
same,normalized growth,"locus YGL240W, strain doc1, hits give low values",0.973
same,normalized growth,"locus YGL248W, strain PDE1, hits give low values",1.04
same,normalized growth,"locus YGL253W, strain hxk2, hits give low values",0.984
same,normalized growth,"locus YGR135W, strain pre9, hits give low values",1.03
same,normalized growth,"locus YGR252W, strain gcn5, hits give low values",1.22
same,normalized growth,"locus YHR013C, strain ard1, hits give low values",1.01
same,normalized growth,"locus YHR027C, strain rpn1, hits give low values",0.996
same,normalized growth,"locus YHR079C, strain IRE1 (second series), hits give low values",1.01
same,normalized growth,"locus YHR094C, strain hxt1, hits give low values",1.11 [resistant] (active)
same,normalized growth,"locus YHR129C, strain ARP1, hits give low values",1.03
same,normalized growth,"locus YHR142W, strain chs7, hits give low values",1.03
same,normalized growth,"locus YHR200W, strain rpn10, hits give low values",1.04
same,normalized growth,"locus YIL066C, strain RNR3, hits give low values",1.04
same,normalized growth,"locus YIL073C, strain SPO22, hits give low values",1.1
same,normalized growth,"locus YIL125W, strain kgd1, hits give low values",0.996
same,normalized growth,"locus YIR030C, strain dcg1, hits give low values",1.01
same,normalized growth,"locus YJL092W, strain hpr5, hits give low values",1.02
same,normalized growth,"locus YJL095W, strain BCK1 (second series), hits give low values",0.974
same,normalized growth,"locus YJL095W, strain BCK1, hits give low values",1.07
same,normalized growth,"locus YJL115W, strain asf1, hits give low values",1.01
same,normalized growth,"locus YJL129C, strain trk1, hits give low values",1.04
same,normalized growth,"locus YJL134W, strain LCB3, hits give low values",1.01
same,normalized growth,"locus YJL154C, strain vps35, hits give low values",1.01
same,normalized growth,"locus YJL164C, strain tpk1, hits give low values",1.02
same,normalized growth,"locus YJL166W, strain qcr8, hits give low values",0.991
same,normalized growth,"locus YJL168C, strain set2, hits give low values",1.03
same,normalized growth,"locus YJL187C, strain SWE1 (second series), hits give low values",1.03
same,normalized growth,"locus YJR043C, strain POL32, hits give low values",1.02
same,normalized growth,"locus YJR075W, strain HOC1, hits give low values",1.01
same,normalized growth,"locus YKL009W, strain mrt4, hits give low values",0.959
same,normalized growth,"locus YKL068W, hits give low values",1.1 [resistant] (active)
same,normalized growth,"locus YKL085W, strain MDH1 (second series), hits give low values",1.1 [resistant] (active)
same,normalized growth,"locus YKL085W, strain MDH1, hits give low values",1.1 [resistant] (active)
same,normalized growth,"locus YKL160W, strain elf1, hits give low values",1.02
same,normalized growth,"locus YKR001C, strain vps1, hits give low values",1.02
same,normalized growth,"locus YKR026C, strain gcn3, hits give low values",1.02
same,normalized growth,"locus YKR091W, strain srl3, hits give low values",1.02
same,normalized growth,"locus YLL001W, strain dnm1, hits give low values",1.02
same,normalized growth,"locus YLL026W, hits give low values",1
same,normalized growth,"locus YLL041C, strain sdh2, hits give low values",0.985
same,normalized growth,"locus YLR027C, strain aat2, hits give low values",0.979
same,normalized growth,"locus YLR039C, strain RIC1, hits give low values",1.1
same,normalized growth,"locus YLR058C, strain SHM2, hits give low values",1.02
same,normalized growth,"locus YLR102C, strain apc9, hits give low values",1.17 [resistant] (active)
same,normalized growth,"locus YLR221C, strain rsa3, hits give low values",0.988
same,normalized growth,"locus YLR258W, strain gsy2, hits give low values",0.973
same,normalized growth,"locus YLR262C, strain YPT6 (second series), hits give low values",1.05
same,normalized growth,"locus YLR268W, strain sec22, hits give low values",1.03
same,normalized growth,"locus YLR320W, strain mms22, hits give low values",1.02
same,normalized growth,"locus YLR342W, strain FKS1, hits give low values",1.01
same,normalized growth,"locus YLR357W, strain rsc2, hits give low values",1.03
same,normalized growth,"locus YLR370C, strain arc18, hits give low values",0.98
same,normalized growth,"locus YLR371W, strain rom2, hits give low values",1.16 [resistant] (active)
same,normalized growth,"locus YLR384C, strain iki3, hits give low values",0.987
same,normalized growth,"locus YLR418C, strain cdc73, hits give low values",1.02
same,normalized growth,"locus YML016C, strain PPZ1, hits give low values",1.02
same,normalized growth,"locus YML032C, strain rad52, hits give low values",1.03
same,normalized growth,"locus YML120C, strain ndi1, hits give low values",0.969
same,normalized growth,"locus YML124C, strain tub3, hits give low values",1.02
same,normalized growth,"locus YMR058W, strain fet3, hits give low values",1.02
same,normalized growth,"locus YMR078C, strain ctf18, hits give low values",1.07
same,normalized growth,"locus YMR125W, strain sto1, hits give low values",1.02
same,normalized growth,"locus YMR129W, hits give low values",0.978
same,normalized growth,"locus YMR205C, strain PFK2, hits give low values",0.986
same,normalized growth,"locus YMR223W, strain ubp8, hits give low values",1.01
same,normalized growth,"locus YMR231W, strain pep5, hits give low values",1.02
same,normalized growth,"locus YMR263W, strain SAP30, hits give low values",1.04
same,normalized growth,"locus YMR307W, strain GAS1, hits give low values",1.07
same,normalized growth,"locus YNL067W, strain RPL9B, hits give low values",1.02
same,normalized growth,"locus YNL071W, strain lat1, hits give low values",1.03
same,normalized growth,"locus YNL209W, strain ssb2, hits give low values",0.994
same,normalized growth,"locus YNL233W, strain BNI4, hits give low values",1.04
same,normalized growth,"locus YNL248C, strain rpa49, hits give low values",1.01
same,normalized growth,"locus YNL250W, strain rad50, hits give low values",1.04
same,normalized growth,"locus YNL271C, strain bni1, hits give low values",1.02
same,normalized growth,"locus YNL298W, strain CLA4, hits give low values",1.07
same,normalized growth,"locus YNL307C, strain MCK1, hits give low values",1.12 [resistant] (active)
same,normalized growth,"locus YNL322C, strain KRE1 (second series), hits give low values",1.02
same,normalized growth,"locus YNR049C, strain mso1, hits give low values",0.972
same,normalized growth,"locus YNR052C, strain pop2, hits give low values",1.13 [resistant] (active)
same,normalized growth,"locus YOL012C, strain htz1",1.05
same,normalized growth,"locus YOL147C, strain pex11, hits give low values",1.02
same,normalized growth,"locus YOR001W, strain rrp6, hits give low values",0.97
same,normalized growth,"locus YOR061W, strain CKA2, hits give low values",1.04
same,normalized growth,"locus YOR069W, strain VPS5, hits give low values",1.02
same,normalized growth,"locus YOR070C, strain gyp1, hits give low values",0.989
same,normalized growth,"locus YOR080W, strain dia2, hits give low values",1.01
same,normalized growth,"locus YOR083W, strain WHI5, hits give low values",1.03
same,normalized growth,"locus YOR106W, strain vam3, hits give low values",1.01
same,normalized growth,"locus YOR136W, strain idh2, hits give low values",1.03
same,normalized growth,"locus YOR144C, strain elg1, hits give low values",1.03
same,normalized growth,"locus YOR184W, strain ser1, hits give low values",1.05
same,normalized growth,"locus YOR265W, strain rbl2, hits give low values",0.993
same,normalized growth,"locus YOR270C, strain vph1, hits give low values",1.04
same,normalized growth,"locus YOR290C, strain snf2, hits give low values",1.03
same,normalized growth,"locus YOR316C, strain cot1, hits give low values",1.08
same,normalized growth,"locus YPL051W, strain arl3, hits give low values",1.02
same,normalized growth,"locus YPL078C, strain atp4, hits give low values",1.01
same,normalized growth,"locus YPL106C, strain sse1, hits give low values",1.05
same,normalized growth,"locus YPL240C, strain hsp82, hits give low values",1.01
same,normalized growth,"locus YPL241C, strain CIN2, hits give low values",1.01
same,normalized growth,"locus YPR119W, strain clb2, hits give low values",1.11 [resistant] (active)
same,normalized growth,"locus YPR141C, strain kar3, hits give low values",0.98
same,normalized growth,"locus YPR163C, strain tif3, hits give low values",1.03
same,normalized growth,"locus YPR167C, strain met16, hits give low values",1.02
same,normalized growth,"strain wtn01, hits give low values",1.02
